The other results are listed elsewhere or left out. Results filed as inconclusive are left out. Active and inactive are the calls of the source. The call rests on the fitted dose curve; in most records, active means well fitted inhibition curve with a large enough effect; inconclusive means small, poorly fitted or top-dose-only effect; inactive means flat fitted curve, though single readings scatter.

The assay deals with Fructose-bisphosphate aldolase A (Oryctolagus cuniculus) (UniProt P00883). Nature of the assay: qHTS Assay for Inhibitors of Fructose-1,6-bisphosphate Aldolase from Giardia Lamblia: Rabbit FBPA Selectivity (AID 2794). Further: nearly all actives have a fitted effect of over 60% in size. The conditions noted are these: Rabbit muscle FBPA enzyme inhibition, selectivity counter-screen; series mostly up to 57.5 µM. An excerpt: NIH Chemical Genomics Center [NCGC]
Chain of Fructose-bisphosphate aldolase A (Oryctolagus cuniculus) (P00883 whole entry, looked up): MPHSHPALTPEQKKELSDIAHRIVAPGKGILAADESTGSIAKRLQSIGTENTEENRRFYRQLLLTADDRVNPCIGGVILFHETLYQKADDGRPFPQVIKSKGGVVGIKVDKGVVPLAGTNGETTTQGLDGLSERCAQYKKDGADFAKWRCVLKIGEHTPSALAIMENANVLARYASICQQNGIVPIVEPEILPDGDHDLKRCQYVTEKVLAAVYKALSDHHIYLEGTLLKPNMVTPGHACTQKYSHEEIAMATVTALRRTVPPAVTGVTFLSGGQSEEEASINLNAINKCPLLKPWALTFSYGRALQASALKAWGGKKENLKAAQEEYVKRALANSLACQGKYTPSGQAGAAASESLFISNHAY
NIH Molecular Libraries Probe Production centers Network [MLPCN]
Assay Provider: Osnat Herzberg, University of Maryland
The objective of this project is to obtain compounds that inhibit Giardia lamblia growth. G. lamblia is a human pathogen which afflicts impoverished nations; it is the most common cause of outbreaks of diarrhea in the United States. During the course of our study of potential drug targets in Giardia, we have identified the Class II (Zn2+ functions in electrophilic catalysis) fructose-1,6-bisphosphate aldolase (FBPA) as an excellent candidate for drug targeting. FBPA is a key glycolytic pathway enzyme, essential for G. lamblia survival. The human FBPA belongs to the Class I aldolases, which have a different substrate binding site structure and a radically different catalytic mechanism (employing a lysine-Schiff base intermediate). Therefore, affinity-based or mechanism-based inhibitors of the Giardia FBPA are expected not to interfere with the catalytic function of the human FBPA.
A glyceraldehyde-3-phosphate dehydrogenase/triose phosphate isomerase/NAD/arsenate coupled assay was adapted to the 1536-well HTP format for use in the primary screen. This was done by coupling it to a diaphorase/resazurin/resorufin reaction that can be monitored by fluorescence (excitation, 544 nm; emission, 590 nm). Compounds identified in this screen will be further evaluated by coupling the glycerol-3-phosphate/triose phosphate isomerase/NADH assay to a phenazine methosulfate/tetranitroblue tetrazolium color reaction. False positives due to the dehydrogenases and diaphorase inhibition will be eliminated, and selectivity assay will triage inhibitors of mammalian triose phosphate isomerase and the Class I FBPA. G. lamblia FBPA inhibitors identified by the in vitro analyses will be examined for growth inhibition of Giardia trophozoites, and for cytotoxicity in human cells.
This assay addresses whether hits in the primary screen are selective for […] FBPA, by using rabbit FBPA enzyme in the protocol.
Step,Parameter,Value,Description
1,Coupling enzyme reagent,2 uL,glyceraldehyde-3-phosphate
2,Compound,23 nL,3.68 nM-57.5 uM final concentration
3,Time,10 min,RT Incubation
4,Substrate/detection Reagent,2 uL,Substrate + enzyme coupling system + AmpLite Red kit
5,Time,20 min,RT Incubation
6,Detector,525 nm/598 nm (Fluorescence),ViewLux Fluorescence Read (Read 1)
1,Medium-binding black solid-bottom Kalypsys plates. FRD or Kalypsys dispenser.
2,Compound Library (10 mM ,1:5 dilution). Pin-transferred for a [final] range of 3.68 nM-57.5 uM.
4,FRD or Kalypsys dispenser, 2 uL of reaction mixture. Bottle kept at 4C and covered in foil to protect from light.
6,ViewLux Protocol 1194; Excitation filter wheel A (525/20 Pol; BODIPY TMR FP), Emission filter wheel B (598/25 S; BODIPY TMR FP S).
Keywords: Fructose-bisphosphate aldolase, FBPA , Giardia lamblia , Giardia, HTS, Inhibitors
Regarding `Cc1cc(C)c2c(=O)[nH]c(SCC(=O)Nc3ccc(Br)cc3)nc2n1`, the outcome was inactive.
With `COC(=O)CC1=NN(c2nc(C)cc(C)n2)C(=O)C1` the entry was “inactive”.
On to `CN1CCN(CCCCOc2ccccc2-c2ccccc2)CC1`, for which the compound was called inactive.
In the case of `O=C1CCCN1CCCNC(=S)Nc1ccc(F)c(Cl)c1`, the compound was classed as inactive.
As for `COc1ccc(N=Nc2c(-c3ccc(OC)cc3)[nH]oc2=O)cc1`, the entry is “inactive”.
In the case of `O=C(Nc1nnc(-c2ccco2)o1)c1ccc(S(=O)(=O)N2CCOCC2)cc1`, the call was inactive.
As for `CCS(=O)(=O)c1cc([N+](=O)[O-])c(Sc2ccccc2N)s1`, the entry is “inactive”.
Regarding `O=C(CSc1cccc[n+]1[O-])c1ccc(-c2ccccc2)cc1`, the result was inactive.
Regarding `O=c1nc(N/N=C/c2ccco2)cn[nH]1`, the outcome was inactive.
With `Cc1cc(C)n(-c2ccc(Cl)c(C(=O)O)n2)n1`, the call was inactive.
As for `O=C(O)Cn1c(Cc2ccccc2)nc2ccccc21`, the entry is “inactive”; as for `O=C(N/N=C/c1ccccn1)c1cccnc1`, “inactive”; as for `Oc1ccc2ccccc2c1N=Nc1nccs1`, “inactive”.
With `CCc1ccc2c(c1)C1(NN=C(c3ccccc3)S1)C(=O)N2` (stereo not given) the entry was “inactive”; with `O=C(NC(=S)Nc1ncccn1)c1ccccc1Br`, “inactive”; with `Cc1cccc(-c2nnc(SCC(=O)O)n2Cc2ccccc2)c1`, “inactive”.
With `Cc1nnc(N/N=C/c2ccccn2)[nH]c1=O` the entry was “inactive”; with `CN1CCCc2cc(C#N)c(=O)[nH]c21`, “inactive”; with `COc1ccc(OC)c(Nc2nc(-c3ccc(O)c(O)c3)cs2)c1`, “inactive”.
For `Cc1cc(C)nc(N/N=C/c2ccc([N+](=O)[O-])o2)n1`, the result was inactive.
As for `CCN1CCc2c(C#N)c(NCc3ccccc3)nc(NCCO)c2C1`, the entry is “inactive”; as for `Cc1ccc(S(=O)(=O)NNC(=S)NC(C)(C)C)cc1`, “inactive”; as for `C/C(=N\NC(N)=S)c1cccnc1`, “inactive”.
With `O=C(CN1CCN(Cc2ccccc2)CC1)Nc1ccc(F)c(F)c1` the entry was “inactive”.
As for `COc1ccc(C(=O)NC(=S)N2CCCCC2c2cccnc2)cc1OC` (stereo not given), the entry is “inactive”; as for `CNC(=S)N/N=C/c1ccc(N2CCOCC2)s1`, “inactive”.
Regarding `C=CCc1cc(C)ccc1OCCCn1ccnc1`, the compound was called inactive.
As for `O=[N+]([O-])c1cc([N+](=O)[O-])c2cccnc2c1O`, the entry is “inactive”.
With `Cc1ccc(OCCCCc2c(C)n[nH]c2C)cc1` the entry was “inactive”; with `COCCN(C(=S)Nc1ccccc1OC)C1CCN(C(C)C)CC1`, “inactive”.
As for `CC(C)(c1ccccc1)c1ccc(OCCN2CCCC2)cc1`, the entry is “inactive”.
In the case of `C=CCNC(=S)/N=c1/ccccn1Cc1ccccc1`, the call was inactive.
With `CCN(CC(=O)Nc1ccc(S(=O)(=O)N2CCCC2)cc1)CC(=O)Nc1cccc(OC)c1` the entry was “inactive”.
Turning to `Cc1ccc(C(=O)Nc2nnc(C3=COCCO3)o2)cc1C`, the compound was called inactive.
As for `Cn1nnc(NC(=S)NC(=O)c2ccccc2)n1`, the entry is “inactive”; as for `Cc1nc2ccc(NC(=S)N3CCC(C)CC3)cc2nc1C`, “inactive”; as for `Cc1csc(NC(=O)CN2CCCCCC2)n1`, “inactive”.
As for `COc1ccccc1CN1CCN(Cc2cc(OC)c(OC)cc2OC)CC1`, the entry is “inactive”; as for `CCN(CC(=O)NC(=O)NCc1ccccc1)Cc1nc2ccccc2c(=O)[nH]1`, “inactive”.
As for `COc1ccc(Cl)cc1C(=O)NNC(=O)c1nc2nc(C)cc(C)n2n1`, the entry is “inactive”.

The record behind these values is PubChem BioAssay (NCATS).
